From PubChem
Myeloid diff MLP = compounds promoting myeloid differentiation. ER-HoxA9 myeloid progenitors, lysozyme-GFP differentiation, flow cytometry. calls only at 10 µM. AID 624256. actives 1% (n = 360,000);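 active = normalized GFP-positive differentiation at or above the plate's own cutoff, the solvent-only control mean plus 3 SD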;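 note: cells exposed to compound for four days before flow analysis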
DAGLB inh = blocks human DAGLB lipase activity | HEK293T DAGLB membrane lysate, EnzChek fluorogenic substrate | inhibition, % at 5.17 µM | AID 504411 | actives 0.059% (n = 340,000) | Q8NCG7; in the data active = inhibition above about 34%;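 note: 0% = enzyme with vehicle and 100% = wells lacking enzyme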
Target sequence (Q8NCG7 whole entry, looked up): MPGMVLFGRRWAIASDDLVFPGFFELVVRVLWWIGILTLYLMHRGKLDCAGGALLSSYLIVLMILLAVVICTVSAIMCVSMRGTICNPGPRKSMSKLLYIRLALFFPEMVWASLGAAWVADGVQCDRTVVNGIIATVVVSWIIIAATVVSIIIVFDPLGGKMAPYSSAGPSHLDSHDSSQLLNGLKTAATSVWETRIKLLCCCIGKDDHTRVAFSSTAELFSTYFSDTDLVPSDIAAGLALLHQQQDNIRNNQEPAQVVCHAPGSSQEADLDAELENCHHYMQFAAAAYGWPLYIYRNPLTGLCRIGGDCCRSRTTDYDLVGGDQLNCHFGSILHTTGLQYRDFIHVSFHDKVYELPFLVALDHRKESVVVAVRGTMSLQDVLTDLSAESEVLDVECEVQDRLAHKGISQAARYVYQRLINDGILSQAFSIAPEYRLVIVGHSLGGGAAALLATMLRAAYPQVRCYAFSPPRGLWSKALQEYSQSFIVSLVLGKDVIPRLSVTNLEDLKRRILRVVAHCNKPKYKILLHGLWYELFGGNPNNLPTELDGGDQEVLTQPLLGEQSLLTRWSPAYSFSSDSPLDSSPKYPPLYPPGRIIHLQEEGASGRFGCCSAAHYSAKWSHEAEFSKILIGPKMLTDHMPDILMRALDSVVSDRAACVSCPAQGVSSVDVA
H9c2 protect = protects H9c2 cardiomyocytes from peroxide injury; H2O2 injury protection, ATPLite, 2 h; protection from H2O2 cell death, % at 20 µM; actives 0.63% (n = 360,000); AID 588492;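 active = compounds giving at least 50% protection of heart cells from peroxide-induced death in the single-dose screen, raw or plate-pattern-corrected value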;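 note: 0% = DMSO wells with peroxide and 100% = DMSO wells without peroxide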
ABHD5-PLIN5 inh = inhibitors of human ABHD5-perilipin-5 interaction | Split G. princeps luciferase complementation, luminescence, 4 h | inhibition, % at 4 µM | actives 0.78% (n = 360,000) | AID 602281;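 active = inhibition above the mean inhibition across every tested compound plus 3 SD, cut at about 22% in these data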;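 note: 0% = DMSO only wells and the 100% control is not disclosed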
sPLA2-III inh = Inhibits HGIII-sPLA2 liposome hydrolysis, primary screen; inhibition, % at 12.2 µM; actives 0.56% (n = 370,000); QFRET BODIPY PC-A2 liposome hydrolysis, fluorescence;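 active = inhibition above mean plus 3 SD of compounds lying within the high and low control bounds, cut at about 19% in these data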;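 note: 0% = median of test compound wells and 100% = no enzyme DMSO wells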
Rtt109 HAT inh = inhibitors of Candida albicans Rtt109/Vps75 histone acetyltransferase | inhibition, % at 34.9 µM | purified Rtt109/Vps75, ThioGlo CoA-SH fluorescence, 4 h | Q5AAJ8 | actives 0.16% (n = 330,000) | AID 540336;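 active = inhibition of at least 50% in every replicate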
Myeloid diff CP1 = promotes myeloid progenitor differentiation. AID 651706. shares compounds with Myeloid diff MLP. calls only. actives 2% (n = 2,300). ER-HoxA9 myeloid progenitors, GFP/Mac1 double-positive flow;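 active = share of green or green-and-red cells above 9 and 9% in run 1 or 4 and 3% in run 2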
GFP autofluor = flagged as fluorescent in myeloid differentiation counter-screen; shares compounds with Myeloid diff MLP; ER-HoxA9 myeloid progenitors, no estrogen, GFP autofluorescence flow cytometry; vehicle wells 0%, positive control 100%; fluorescence response, % (concentration not given with the values); actives 7.4% (n = 2,300);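 active = over 5% cells positive for green fluorescent reporter, or over 2% positive for both it and APC stain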;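 note: range taken on the double positive population between DMSO and positive control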
* hit, by the source's call; i = inactive; ? = inconclusive; / = no result shown; + = active, no number. Sampled rows, rich in hits. Any-hit rate of the full collection: about 2.9%.

SMILES | Myeloid diff MLP | DAGLB inh | H9c2 protect | ABHD5-PLIN5 inh | sPLA2-III inh | Rtt109 HAT inh | Myeloid diff CP1 | GFP autofluor
O=c1[nH]c(/C=C2\C=Nc3ccccc32)c(O)n1Cc1ccccc1F | i | 1 | -10 | -5 | -8 | 9 | i | 0
Cc1ccc(C(C(=O)NC2CCCCC2)N(Cc2cccnc2)C(=O)C2COc3ccccc3O2)o1 (stereo unspecified) | + | -2 | 16 | 4 | -2 | / | i | 1
CC1=Nc2ccc3ccccc3c2C1(C)C | + | -1 | -7 | 1 | 0 | -4 | i | 0
CC1(C)Cc2c(sc3nc4n(c(=N)c23)CCC4)CO1 | i | 1 | -5 | 1 | 13 | 1 | i | 0
Cc1nn(-c2ncc(C(F)(F)F)cc2Cl)c(=O)n1-c1c(F)cccc1F | i | 1 | 0 | 2 | 10 | 4 | / | /
CCOc1cc(/C=C/C(=O)c2ccc(C)cc2)ccc1OCC(=O)N(C)C | ? | -1 | 1 | 7 | -12 | -4 | / | /
O=C(COc1ccc(Cl)cc1)N/N=C/c1cccc2cccnc12 | i | -2 | 38 | 4 | 7 | 10 | / | /
COc1ccc(-c2cc(=O)[nH][nH]2)cc1 | i | 5 | -6 | -35 | -42 | 24 | / | /
O=C(O)c1ccc(-n2cccc2/C=C2/NC(=O)N(c3cccc(Cl)c3)C2=O)cc1 | + | 7 | -10 | 5 | -5 | -4 | i | 0
Cn1c(N)c(C(=O)COC(=O)c2ccccc2C(=O)c2ccc(Cl)cc2)c(=O)n(C)c1=O | i | -3 | 13 | 7 | -9 | 5 | i | 1
CCCN1C(=O)c2cccc3c(N4CCCCC4)ccc(c23)C1=O | + | -28 | -12 | -10 | -40 | -8 | i | 1
CNC(=S)N(CCc1c(C)[nH]c2ccccc12)Cc1cc(OC)c(OC)c(OC)c1 | i | 0 | -2 | -2 | 2 | -16 | / | /
O=S(=O)(NCc1ccncc1)c1ccc(F)c(F)c1 | i | 2 | -22 | -6 | -3 | / | i | 0
COc1ccccc1-c1oc2ccccc2c1-c1ccc2cc[nH]c2c1 | i | -6 | -12 | -8 | -1 | -6 | / | /
c1cnc(N2CCN(c3nc4ccccc4n4cnnc34)CC2)nc1 | i | 2 | 42 | 4 | 5 | 32 | i | 0
CCOC(=O)Cc1c(C)nc2cc(-c3ccc(Cl)cc3)[nH]n2c1=O | i | 3 | -4 | -5 | -4 | -2 | / | /
N#CCC(=O)Nc1ccc(C(=O)OC(C(=O)Nc2cc(C(F)(F)F)ccc2Cl)c2ccccc2)cc1 (stereo unspecified) | + | -3 | -11 | -16 | -56 | 27 | i | 1
CC(=O)c1cccc(OCC(=O)N2CCN(c3ccc(C(F)(F)F)cn3)CC2)c1 | i | -2 | -15 | -5 | 2 | 3 | / | /
CCOC(=O)c1c(NC(=O)COC(=O)Cc2n[nH]c(=O)c3ccccc23)sc(C(=O)N(C)C)c1C | i | -2 | 49 | 7 | -43 | 7 | / | /
CCOc1ccccc1-n1c(SCC(N)=O)nnc1-c1ccccc1 | i | 1 | 2 | 10 | 4 | 18 | i | 1
Cc1csc(SCC(=O)Nc2sc3c(c2C#N)CCC3)n1 | i | -4 | -17 | 1 | 1 | -4 | i | 1
Cc1ccc(NC(=O)CN(C)C(=O)c2cc(-c3ccco3)nc3ccccc23)cc1 | i | 3 | 11 | 17 | -5 | -3 | i | 0
CCCN(CCC)CCCNC(=S)Nc1ccc2nc(N3CCN(CC)CC3)cc(C)c2c1 | i | -3 | 19 | 2 | 10 | 43 | / | /
CC(=O)Nc1sc2c(c1C#N)CCCCC2 | i | -2 | -2 | -1 | 2 | 0 | / | /
O=C(Cc1ccc(Cl)c(Cl)c1)NNC(=S)NCC1CCCO1 (stereo unspecified) | i | -2 | 4 | -4 | 15 | -3 | / | /
SMILES | Myeloid diff MLP | DAGLB inh | H9c2 protect | ABHD5-PLIN5 inh | sPLA2-III inh | Rtt109 HAT inh | Myeloid diff CP1 | GFP autofluor
CC1CCN(S(=O)(=O)c2ccc(NC(=O)[C@@H]3CCCN3C(=O)c3cccs3)cc2)CC1 | i | -2 | -5 | -23 | -5 | 1 | / | /
O=C(Nc1ncn[nH]1)C(F)(F)C(F)F | i | -2 | -1 | -2 | 10 | -8 | / | /
CCOc1ccc(CCN2C(=O)C(=O)N([C@@H](Cc3ccccc3)CN3CCC[C@H]3CN3C(=O)C(=O)NC[C@@H]3Cc3ccc(O)cc3)C[C@@H]2Cc2ccc(O)cc2)cc1 | i | / | / | 9 | -23 | / | / | /
Cc1cccc(/C=N/NC(=O)c2ccc(NC(=O)c3ccc(Cl)cc3)cc2)n1 | + | 1 | -8 | 5 | -3 | -6 | i | 2
C/C(=N/Nc1nc(C)cc(-c2ccccc2)n1)c1ccco1 | / | 2 | -1 | -5 | 2 | -20 | / | /
COc1ccc(OCC(=O)OCCN2C(=O)c3ccccc3C2=O)cc1 | + | -1 | 10 | -3 | -3 | 5 | i | 0
CCOC(=O)C1(CC2CC2)CCN(C(=O)c2cccnc2C)CC1 | i | 2 | 5 | -6 | 4 | 3 | i | 0
NC(=O)NCc1ccc(F)cc1 | i | 0 | 5 | 0 | 2 | 0 | / | /
O=c1cc(-c2ccccc2Cl)oc2c(Br)ccc(O)c12 | + | -4 | -5 | 8 | 8 | -22 | i | 0
CCOc1ccccc1-n1c(SCC(N)=O)nnc1-c1ccc(O)cc1 | i | -2 | -5 | -6 | -1 | -2 | / | /
Cc1ccc(S(=O)(=O)NCCC(=O)N2CCN(Cc3ccccc3)CC2)cc1 | + | -2 | -2 | 5 | -6 | / | i | 0
CCOc1ccc(C(=O)N2CCC(C(=O)c3ccc4c(c3)OCCO4)CC2)cc1 | i | -3 | -5 | 10 | -9 | -5 | i | 0
CCCCN1CC(COCc2ccccc2)Oc2cccc(N3CCCC3)c2S1(=O)=O (stereo unspecified) | i | -18 | -9 | -7 | 7 | 4 | i | 0
CC(=O)c1cccc(OCC(=O)c2cc(C)n(-c3cc(C)on3)c2C)c1 | i | 0 | -34 | -4 | -12 | 1 | / | /
O=C(c1ccc2c(=O)n(C3CCCC3)c(=S)[nH]c2c1)N1CCN(C2CCCCC2)CC1 | i | 1 | 3 | 3 | -3 | -1 | / | /
S=C(NCc1ccccc1)N/N=C/c1cccs1 | i | -2 | -1 | -1 | 8 | -2 | / | /
O=C(CN(Cc1ccccc1)S(=O)(=O)c1ccc(F)cc1)NCCC1=CCCCC1 | i | -10 | -13 | 0 | -4 | -32 | / | /
